Experimental findings from PubChem BioAssay (EPA / NIEHS) are described below.

Activity calls are given as the source filed them. Rule for the calls: active = hit-call score of the fitted dose curve at least 0.9, where 1 is the maximum; inactive = score below 0.9.

Broadly, the AC50 is the concentration at which the activity in the assay is half-maximal.

A short description of experiment [1]: ATG_CRE_CIS: Attagene CIS-FACTORIAL HepG2 Assay for human cAMP Responsive Element (CRE) binding protein 3 (AID 2282926). Conditions: HepG2 CRE cis-reporter, Attagene multiplexed mRNA; actives raise or lower the signal. The method, boiled down:
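Readout: fluorescently labelled reporter transcripts resolved by capillary electrophoresis after RT-PCR, taken 24 h post-dosing in transfected HepG2. Endogenous transcription factor activity drives each cis-element reporter; gain or loss of signal fitted relative to DMSO control.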

Experiment [2] has as its target CCAAT/enhancer-binding protein beta (Homo sapiens) (UniProt P17676). Put plainly: ATG_C_EBP_CIS: Attagene CIS-FACTORIAL HepG2 Assay for human CCAAT/Enhancer Binding Protein (C/EBP) beta (AID 2282927). To be noted: HepG2 Attagene cis-factorial transcription factor reporter; actives raise or lower the signal. The method, boiled down:
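HepG2 transiently transfected with multiplexed reporter units under cis-regulatory promoters reporting endogenous C/EBPb activity. After 24 h exposure, reporter mRNA assayed by RT-PCR, fluorescent labelling, HpaI digestion and capillary electrophoresis; bidirectional fitting versus DMSO.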

A short description of experiment [3]: ATG_DR4_LXR_CIS: Attagene CIS-FACTORIAL HepG2 Assay for human Liver X Receptor (LXR), DR4 submotif (AID 2282929). To be noted: HepG2 Attagene DR4 cis-reporter, mRNA transcription; actives raise or lower the signal. In outline: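 HepG2 cells transiently transfected with cis-promoter-driven multiplexed reporter units (DR4 element) were dosed for 24 h. Reporter mRNA was quantified by RT-PCR, fluorescent primer extension, HpaI digestion and capillary electrophoresis; bidirectional fitting versus DMSO baseline.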

Experiment [4] can be described thus: ATG_AP_2_CIS: Attagene CIS-FACTORIAL HepG2 Assay for human Activator Protein 2 (AP-2) (AID 2282932). To be noted: HepG2 AP-2 cis-reporter, Attagene transcription factor profiling; actives raise or lower the signal. The method, boiled down:
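Liver-derived HepG2 line, cis-reporter system measuring endogenous factors; 24 h dosing; reporter mRNA detected by fluorescent RT-PCR and capillary electrophoresis.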

Experiment [5] is described as follows: ATG_BRE_CIS: Attagene CIS-FACTORIAL HepG2 Assay for human Bone Morphogenetic Protein (BMP) Response Element (BRE) (AID 2282933). Conditions: HepG2 BMP response element reporter, Attagene transcription factor profiling; actives raise or lower the signal. In outline: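 Read-out: reporter mRNA induction quantified by RT-PCR and capillary electrophoresis after 24 h chemical exposure of transfected HepG2 cells. Endogenous factor activity on the BMP response element; gain or loss fitted against DMSO baseline.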

The target of experiment [6] is Transcription factor E2F1 (Homo sapiens) (UniProt Q01094). Put plainly: ATG_E2F_CIS: Attagene CIS-FACTORIAL HepG2 Assay for human E2F Transcription Factor 1 (AID 2282935). Conditions: HepG2 Attagene cis-reporter, E2F reporter RNA transcripts; actives raise or lower the signal. The method, boiled down: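 Liver-derived HepG2 cells expressing transfected promoter-driven reporter units received test chemical for 24 hours. Signal gains or losses were fitted bidirectionally against DMSO.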
Transcription factor E2F1 (Homo sapiens), sequence (Q01094 whole entry, looked up): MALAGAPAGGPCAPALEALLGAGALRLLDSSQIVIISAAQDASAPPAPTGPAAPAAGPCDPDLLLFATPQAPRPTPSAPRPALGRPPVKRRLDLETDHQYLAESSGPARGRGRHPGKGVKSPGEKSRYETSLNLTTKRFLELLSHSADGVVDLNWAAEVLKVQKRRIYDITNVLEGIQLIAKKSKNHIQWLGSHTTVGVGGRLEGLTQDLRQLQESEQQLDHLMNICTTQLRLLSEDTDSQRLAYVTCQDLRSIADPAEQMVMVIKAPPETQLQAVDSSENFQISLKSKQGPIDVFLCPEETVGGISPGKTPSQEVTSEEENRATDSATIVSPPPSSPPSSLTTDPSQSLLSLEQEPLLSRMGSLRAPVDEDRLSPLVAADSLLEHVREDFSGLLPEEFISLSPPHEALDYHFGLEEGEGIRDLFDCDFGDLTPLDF

The nature of experiment [7]: ATG_EGR_CIS: Attagene CIS-FACTORIAL HepG2 Assay for human Early Growth Response 1 (EGR1) (AID 2282938). To be noted: HepG2 Attagene CIS-FACTORIAL EGR reporter mRNA; actives raise or lower the signal. In outline: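 HepG2 cells transiently transfected with cis-promoter-driven multiplexed reporter transcription units; reporter mRNA measured 24 h after compound dosing by RT-PCR, 6-FAM primer extension, HpaI digestion and capillary electrophoresis. Bidirectional fit versus DMSO baseline.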

Experiment [8] can be described thus: ATG_M_19_CIS: Attagene CIS-FACTORIAL HepG2 Assay for M19 Transcription Factor (Internal Marker) (AID 2282939). Conditions: HepG2 Attagene CIS-FACTORIAL M19 internal marker reporter; actives raise or lower the signal. The method, boiled down: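 Readout: fluorescent reporter-transcript fragments by capillary electrophoresis after RT-PCR. Human HepG2 liver cells carried transfected MRTU constructs reporting endogenous transcription-factor activity; exposure 24 h. Gain or loss of signal fitted relative to DMSO.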

A short description of experiment [9]: ATG_Ets_CIS: Attagene CIS-FACTORIAL HepG2 Assay for human Erythroblast Transformation Specific (ETS) (AID 2282941). Conditions: HepG2 ETS cis-reporter transcription, actives raise or lower the signal. In outline:
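Multiplexed reporter transcript profiling: HepG2, 24 h treatment, total RNA to cDNA, PCR, 6-FAM labelling, HpaI cut, capillary electrophoresis. Gain- or loss-of-signal fitted against DMSO.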

In experiment [10] the target is Hepatocyte nuclear factor 3-beta (Homo sapiens) (UniProt Q9Y261). Kind of experiment: ATG_FoxA2_CIS: Attagene CIS-FACTORIAL HepG2 Assay for human Forkhead box A2 (FOXA2) (AID 2282942). To be noted: HepG2 cis-reporter transcription factor activity, 24 h; actives raise or lower the signal. The method, boiled down:
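HepG2 cells transiently transfected with multiple cis-regulated reporter transcription units, dosed for 24 h. Reporter mRNA measured by RT-PCR, 6-FAM labelling, HpaI digestion and capillary electrophoresis; bidirectional fitting against DMSO baseline.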

Experiment [11] in a line: ATG_FoxO_CIS: Attagene CIS-FACTORIAL HepG2 Assay for human Forkhead box O (FoxO) (AID 2282943). Conditions: HepG2 Attagene cis-reporter, FoxO element, mRNA; actives raise or lower the signal. The method, boiled down: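 HepG2 cells transiently transfected with cis-element-driven reporter units report endogenous FoxO activity. After 24 h chemical exposure, reporter mRNA quantified by RT-PCR, fluorescent labeling, HpaI digestion and capillary electrophoresis; bidirectional fit versus DMSO.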

A short description of experiment [12]: ATG_GATA_CIS: Attagene CIS-FACTORIAL HepG2 Assay for human GATA Binding Protein (AID 2282944). To be noted: HepG2 GATA cis-element reporter, Attagene multiplex mRNA; actives raise or lower the signal. The method, boiled down:
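Read-out: fluorescent reporter mRNA fragments resolved by capillary electrophoresis after RT-PCR. Human liver HepG2 cells carried transiently transfected cis-regulated reporter constructs; chemicals incubated 24 h; gain or loss of signal fitted relative to DMSO.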

Experiment [13] can be described thus: ATG_GLI_CIS: Attagene CIS-FACTORIAL HepG2 Assay for human Zinc Finger Protein GLI1 (AID 2282945). To be noted: HepG2, Attagene cis-factorial reporter mRNA, GLI element; actives raise or lower the signal. In outline:
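Transiently transfected HepG2 cells report endogenous transcription factor activity via cis-element-driven reporter units. After 24 h compound exposure, reporter mRNA was measured by RT-PCR with capillary electrophoresis; bidirectional fitting against DMSO baseline.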

Experiment [14] can be described thus: ATG_M_06_CIS: Attagene CIS-FACTORIAL HepG2 Assay for M06 Transcription Factor (Internal Marker) (AID 2282950). Conditions: HepG2 Attagene CIS-FACTORIAL M06 internal marker reporter; actives raise or lower the signal. The method, boiled down: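 Terse: HepG2, transient MRTU transfection (FuGene 6), 24 h dosing; total RNA, oligo(dT) RT, PCR, FAM label, HpaI cut, capillary electrophoresis; bidirectional fit vs DMSO baseline; background-control endpoint.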

Experiment [15] in a line: ATG_MRE_CIS: Attagene CIS-FACTORIAL HepG2 Assay for human Metal Responsive Element (MRE) (AID 2282954). To be noted: HepG2 MRE cis-reporter transcription, Attagene multiplex; actives raise or lower the signal. In outline:
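Measured here is mRNA induction from an MRE cis-element reporter in HepG2 after 24 h, quantified by fluorescence of labelled RT-PCR products on capillary electrophoresis; gain- and loss-of-signal fits use DMSO as baseline.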

For experiment [16], the target named is Paired box protein Pax-6 (Homo sapiens) (UniProt P26367). Kind of experiment: ATG_Pax6_CIS: Attagene CIS-FACTORIAL HepG2 Assay for human Paired Box 6 (PAX6) (AID 2282956). Conditions: HepG2 CIS-FACTORIAL PAX6 reporter transcription, RNA readout; actives raise or lower the signal. The method, boiled down: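 Values derive from bidirectional curve fitting of reporter mRNA signal relative to DMSO. HepG2 cells bearing transfected cis-regulated MRTUs were exposed for 24 h; transcripts were read by RT-PCR and capillary electrophoresis.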
Paired box protein Pax-6 (Homo sapiens), sequence (P26367 whole entry, looked up): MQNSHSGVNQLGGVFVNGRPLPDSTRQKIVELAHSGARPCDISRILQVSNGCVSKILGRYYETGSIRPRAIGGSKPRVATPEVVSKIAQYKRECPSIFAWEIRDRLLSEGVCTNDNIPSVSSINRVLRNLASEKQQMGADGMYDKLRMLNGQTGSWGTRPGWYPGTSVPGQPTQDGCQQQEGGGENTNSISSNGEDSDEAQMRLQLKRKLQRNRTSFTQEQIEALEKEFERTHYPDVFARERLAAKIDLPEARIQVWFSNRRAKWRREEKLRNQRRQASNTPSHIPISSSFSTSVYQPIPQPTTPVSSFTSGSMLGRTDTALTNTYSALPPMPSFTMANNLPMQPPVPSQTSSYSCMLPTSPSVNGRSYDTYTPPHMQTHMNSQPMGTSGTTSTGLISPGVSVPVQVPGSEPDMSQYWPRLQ

Experiment [17] in a line: ATG_PXRE_CIS: Attagene CIS-FACTORIAL HepG2 Assay for human Pregnane X Receptor Element (PXRE) (AID 2282957). To be noted: HepG2 Attagene CIS-FACTORIAL PXRE reporter, mRNA; actives raise or lower the signal. In outline:
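Read-out: fluorescence of reporter-specific RT-PCR products resolved by capillary electrophoresis, fitted bidirectionally relative to DMSO. Human HepG2 liver cells carried transfected cis-promoter reporter units and were exposed to chemicals for 24 h.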

The nature of experiment [18]: ATG_Sox_CIS: Attagene CIS-FACTORIAL HepG2 Assay for human SRY-box transcription factor (SOX) (AID 2282960). Conditions: HepG2 Attagene cis-factorial SOX reporter, mRNA; actives raise or lower the signal. In outline: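 HepG2 cells transiently transfected with cis-element-driven multiple reporter transcription units, dosed 24 h; reporter mRNA measured by RT-PCR, FAM labelling, HpaI digestion and capillary electrophoresis. Bidirectional fit versus DMSO baseline.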

Experiment [19] concerns the target Transcription factor Sp1 (Homo sapiens) (UniProt P08047). Put plainly: ATG_Sp1_CIS: Attagene CIS-FACTORIAL HepG2 Assay for human Specificity Protein 1 (Sp1) (AID 2282961). To be noted: HepG2 Sp1 cis-reporter transcription, actives raise or lower the signal. In outline: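 HepG2 cells transiently transfected with multiple reporter transcription units driven by cis-regulatory elements; Sp1-responsive reporter mRNA measured 24 h after dosing by RT-PCR and capillary electrophoresis fluorescence, fitted bidirectionally against DMSO baseline.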

Experiment [20] in a line: ATG_SREBP_CIS: Attagene CIS-FACTORIAL HepG2 Assay for human Sterol Regulatory Element Binding (SREBP) (AID 2282962). Conditions: HepG2 Attagene cis-factorial SREBP reporter, mRNA; actives raise or lower the signal. In outline:
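Values derive from bidirectional curve fitting with DMSO as baseline. The underlying measurement is reporter mRNA from cis-element-regulated units in transiently transfected HepG2, quantified by RT-PCR and capillary electrophoresis after 24 h exposure.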

Hepatocyte nuclear factor 3-beta (Homo sapiens), sequence (Q9Y261 whole entry, looked up): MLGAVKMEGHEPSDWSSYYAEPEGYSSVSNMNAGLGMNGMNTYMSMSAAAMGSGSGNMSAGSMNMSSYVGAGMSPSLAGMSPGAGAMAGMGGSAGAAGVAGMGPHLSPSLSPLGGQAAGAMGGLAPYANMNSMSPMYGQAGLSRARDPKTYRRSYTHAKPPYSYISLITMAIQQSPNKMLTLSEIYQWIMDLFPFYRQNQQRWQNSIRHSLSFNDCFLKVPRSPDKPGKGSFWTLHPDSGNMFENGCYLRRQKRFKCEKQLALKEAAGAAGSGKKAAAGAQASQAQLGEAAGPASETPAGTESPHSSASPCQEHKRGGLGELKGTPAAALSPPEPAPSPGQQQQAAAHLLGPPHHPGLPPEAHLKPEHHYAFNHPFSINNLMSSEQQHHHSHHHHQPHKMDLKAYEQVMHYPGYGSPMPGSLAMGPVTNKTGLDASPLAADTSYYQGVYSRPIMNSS
CCAAT/enhancer-binding protein beta (Homo sapiens), sequence (P17676 whole entry, looked up): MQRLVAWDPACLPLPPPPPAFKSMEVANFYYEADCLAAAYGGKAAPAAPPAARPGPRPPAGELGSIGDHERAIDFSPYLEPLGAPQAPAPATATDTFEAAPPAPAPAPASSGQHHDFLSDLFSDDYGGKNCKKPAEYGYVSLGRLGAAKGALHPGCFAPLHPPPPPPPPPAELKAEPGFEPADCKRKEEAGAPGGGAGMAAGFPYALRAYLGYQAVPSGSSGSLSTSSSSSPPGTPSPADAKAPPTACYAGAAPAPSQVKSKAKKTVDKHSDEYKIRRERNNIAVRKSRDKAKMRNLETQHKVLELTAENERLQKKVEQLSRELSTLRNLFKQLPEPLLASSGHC
Transcription factor Sp1 (Homo sapiens), sequence (P08047 whole entry, looked up): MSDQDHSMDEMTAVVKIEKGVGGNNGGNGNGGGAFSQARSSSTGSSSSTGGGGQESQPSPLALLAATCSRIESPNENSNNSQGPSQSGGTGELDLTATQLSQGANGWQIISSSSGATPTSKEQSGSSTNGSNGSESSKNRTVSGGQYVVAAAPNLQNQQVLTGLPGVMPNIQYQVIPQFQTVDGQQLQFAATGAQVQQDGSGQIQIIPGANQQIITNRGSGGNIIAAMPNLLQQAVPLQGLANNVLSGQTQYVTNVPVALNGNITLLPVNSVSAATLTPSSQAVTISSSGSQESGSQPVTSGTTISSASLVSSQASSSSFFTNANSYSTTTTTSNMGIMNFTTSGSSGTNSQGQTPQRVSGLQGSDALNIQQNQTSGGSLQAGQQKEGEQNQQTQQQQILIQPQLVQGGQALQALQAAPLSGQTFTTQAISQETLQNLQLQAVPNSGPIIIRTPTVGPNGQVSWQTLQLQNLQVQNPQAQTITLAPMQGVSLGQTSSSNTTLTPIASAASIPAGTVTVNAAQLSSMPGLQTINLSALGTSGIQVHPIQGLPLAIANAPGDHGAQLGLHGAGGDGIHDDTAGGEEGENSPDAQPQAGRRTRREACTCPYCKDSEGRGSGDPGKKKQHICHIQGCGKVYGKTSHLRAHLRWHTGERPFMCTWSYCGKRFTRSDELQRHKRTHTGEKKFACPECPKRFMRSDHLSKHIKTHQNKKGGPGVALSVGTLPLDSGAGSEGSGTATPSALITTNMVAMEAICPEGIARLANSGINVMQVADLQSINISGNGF

As to `C=CC(=O)OC`, the compound was classed as inactive in experiment [1], in experiment [2], in [3], in experiment [4], in experiment [5] and in experiment [6]. Besides, the outcome in [7], in [8], in experiment [9], in [10], in [11] and in experiment [12] was inactive. The compound was classed as inactive in experiment [13], in [14], in [15], in [16], in experiment [17] and in [18]. The compound was called inactive in experiment [19] and in experiment [20].

Regarding `Cc1ccc(OP(=O)(Oc2ccc(C)cc2)Oc2ccc(C)cc2)cc1` (tested in a mixture with another compound), the result in experiment [1], in [2], in experiment [4], in experiment [5], in [6] and in experiment [7] was inactive. In addition, the compound was classed as inactive in experiment [8], in [9], in experiment [10], in experiment [11], in experiment [12] and in experiment [13]. Moreover, the call in [14], in [15], in experiment [16], in [18], in experiment [19] and in experiment [20] was inactive. Moreover, the AC50 in experiment [3] is 9.36 µM (active); in [17], 0.519 µM (active).

Turning to `O=[N+]([O-])C=Cc1ccccc1`, the AC50 in experiment [1] is 20 µM (active); in [3], 29.6 µM (active); in experiment [4] it was 21.4 µM (active); in experiment [5] it was 44.2 µM (active); in experiment [7] it was 14.4 µM (active); in [10], 22.7 µM (active). Moreover, the AC50 in [11] was 33.4 µM (active); in experiment [12] it was 22.1 µM (active); in [13], 31.2 µM (active); in [15], 13.3 µM (active); in [16], 21.1 µM (active); in [17], 56.8 µM (active). Also, the values for the AC50 in experiment [18] and in experiment [19] were 20.1 µM (active) and 21.2 µM (active), respectively. Also, the result in experiment [2], in experiment [6], in experiment [8], in experiment [9], in [14] and in experiment [20] was inactive.

With `c1cc(OCC2CO2)ccc1Cc1ccc(OCC2CO2)cc1` (stereo not given), the AC50 is 19.6 µM (active) in experiment [1]; 48.3 µM (active) in [3]; 57.9 µM (active) in [4]; 33.4 µM (active) in experiment [7]; 42.6 µM (active) in experiment [15]; 33.4 µM (active) in experiment [16]. The AC50 was 8.22 µM (active) in experiment [17], 33.4 µM (active) in experiment [18], 37.6 µM (active) in [19] and 33.4 µM (active) in [20]. In addition, the result in experiment [2], in experiment [5], in experiment [6], in experiment [8], in experiment [9] and in experiment [10] was inactive. Also, the outcome in experiment [11], in [12], in experiment [13] and in [14] was inactive.

Regarding `ClCC(Cl)Cl`, the outcome in experiment [1], in experiment [2], in experiment [3], in experiment [4], in [5] and in experiment [6] was inactive. Also, the compound was classed as inactive in experiment [7], in [8], in experiment [9], in [10], in [11] and in [12]. Besides, the result in experiment [13], in experiment [14], in experiment [15], in experiment [16], in experiment [17] and in experiment [18] was inactive. Besides, the result in experiment [19] and in [20] was inactive.
